Experimental findings from PubChem BioAssay AID463173 (ICCB-Longwood Screening Facility, Harvard Medical School, 2010) are described below.

Among all 52,000 compounds or so, about 1,700 (3.3%) were called active. What follows is part of a selection rich in actives, with near analogues and random picks from the rest. Unmarked numbers belong to inactive results. Rule as the data show it: active = survival mostly below about 52% (no sharp cut-off); inactive = mostly above about 56%.

The assay relates to Wild type. The assay can be described thus: growth inhibition of S. aureus wild type versus tarO mutant, primary screen, teichoic acid synthesis inhibitors, RN4220, OD600 (AID 463173). The conditions noted are these: S. aureus RN4220 wild type/DeltatarO growth, OD600, 18 h, hits give low values, screened at 18.75 µg/mL (by protocol).
Take `Cc1ccc2cc(CN(CC3CCCO3)C(=O)C(F)(F)F)c3nnnn3c2c1C` (centres undefined): the survival is 115%. With `O=C1CC(c2nc3ccccc3n2CCCOc2ccccc2)CN1c1ccc(F)cc1` (centres undefined) the figure was 107%; with `COc1ccc(CCN2CC(C(=O)NCCc3ccc(C)cc3)CC2=O)cc1OC` (centres undefined), 60%. The value for `CS(=O)(=O)CCC(C(=O)Nc1cccc(C(F)(F)F)c1)N1Cc2ccccc2C1=O` (centres undefined) was -1% (active). The value for `Cc1ccc(-n2ncc3c(NC(C)c4ccccc4)ncnc32)cc1` (centres undefined) was 73%; that for `CN(C)CCNC(=O)c1ccc(-n2c(-c3ccccc3)cc3c2CCCC3)cc1` was 29%; that for `Cc1ccccc1C(=O)Nc1ccccc1C(=O)OCc1cc(=O)n2ccsc2n1` was 98%.

As for `CCCCCN1C(C(=O)c2ccccc2)=C(NC(C)=O)c2ccccc2S1(=O)=O`, the survival was 60%. With `CCOC(=O)c1cnc2c(ccc3ccccc32)c1Nc1ccc(OC)cc1OC`, the survival is 6% (active). With `CCc1ccc(NC(=O)c2cc3nc(-c4ccc(C)cc4)cc(C(F)(F)F)n3n2)cc1` the figure was 60%; with `CCOc1cc(C(=O)Nc2ccc3nc(N4CCN(C)CC4)cc(C)c3c2)cc(OCC)c1OCC`, 134%. Turning to `Cc1nc(SCc2ccc(Cl)cc2)c(C#N)c(C)c1Cl`, the survival was 32%. Turning to `COc1ccc(-c2nc3ccccc3o2)cc1NC(=O)c1ccc(-c2ccc(C)c(Cl)c2)o1`, the survival is 73%.

`Cc1ccc(NC(=O)Cn2nc(C(F)(F)F)c3c2CCC3)cc1C`: the survival was 81%. With `Cc1ccc(Cl)cc1N(C)C(=O)c1noc2c1CCCCC2` the figure was 65%; with `CCOc1ccc(NC(=O)c2sc3nc4c(c(-c5ccc(OC)cc5)c3c2N)C(=O)CC(C)(C)C4)cc1`, 69%; with `COC(=O)C1=C(C)Nc2nc3ccccc3n2C1c1ccccc1` (centres undefined), 91%. As to `Cc1cc(C)cc(OCCn2c(CCNC(=O)C3CCCCC3)nc3ccccc32)c1`, the survival was 105%. The value for `N#Cc1nc(COc2cccc(Cl)c2)oc1NCCc1ccccc1` was 19%. With `COc1ccc(-c2noc(N3CCN(c4cccc(Cl)c4)CC3)n2)cc1OC` the figure was 73%; with `COc1ccccc1Nc1cc(C)nc2nc(-c3ccccc3)nn12`, 14% (active); with `Cc1ccc(CNC(=O)c2c[nH]n3c(=O)c(Cc4ccc(F)cc4Cl)c(C)nc23)cc1`, -15% (active). The value for `COc1cccc(NC(=O)c2c(C)nn(-c3cccc(C)c3)c2-n2cccc2)c1` was 0% (active). For the compound `COc1ccc2cc(CNc3ccccc3)c(=O)n(CC(=O)Nc3ccc(C)cc3C)c2c1`, the survival is -2% (active).

`O=C(c1cn(CCOc2ccc(Cl)cc2)c2ccccc12)C1CCCCC1`: the survival was 9% (active). Turning to `COc1ccc(-c2cc(C(=O)Nc3c(Cl)cccc3Cl)no2)cc1OC`, the survival was 79%. For `COc1ccc(-c2noc(CSc3nc4ccc(C)cc4[nH]3)n2)cc1`, the survival is 47%. In the case of `O=C(CN(C(=O)c1csnn1)c1ccccc1)NCc1ccc2c(c1)OCO2`, the survival is 114%. The value for `Cc1ccc(OCCCCn2nnc3sc4c(c3c2=O)CCC(C)C4)cc1` (centres undefined) was 94%; that for `COc1ccc(-n2c(=O)c3sc4ccccc4c3n(Cc3ccccc3C)c2=O)cc1OC` was 89%. The value for `CCC(=O)C1=C(c2ccccc2)N(C(=O)CC)n2c(nnc2C2CCCCC2)S1` was 14% (active); that for `CC1=C(C(=O)OCC2CCCCC2)C(c2ccc(Cl)cc2Cl)CC(=O)N1` (centres undefined) was 82%; that for `Cn1c(COc2ccccc2C(C)(C)C)nc2ccccc21` was -17% (active).

`CC(=O)Nc1ccc(NC(=O)C(Cc2ccccc2)N2Cc3ccccc3C2=O)cc1` (centres undefined): the survival was 72%. For `Cc1c(-c2nnc(SCC(=O)Nc3ccc(Br)cc3)o2)nnn1-c1ccc(F)cc1`, the survival was 80%. For `Nc1c(-c2nc(-c3ccc4c(c3)OCO4)cs2)c2ccccn2c1C(=O)c1ccccc1`, the survival is 86%. The value for `COc1ccc(C(=O)Oc2ccc3oc(=O)sc3c2)cc1` was 95%.

For the compound `COc1ccc(N2CCN(C(=O)c3oc4ccccc4c3NC(=O)c3ccccc3OC)CC2)cc1`, the survival is 129%. As for `COc1ccc(-c2nc3ccccc3o2)cc1NC(=O)COc1ccc(C(C)(C)C)cc1`, the survival is 2% (active). Take `Cc1ccc(C)c(Cn2nc(C)n3c(cc4cc(C)ccc43)c2=O)c1`: the survival was 79%. Consider `COc1ccc(C(=O)N2CCN(C(=O)COc3ccccc3)CC2)cc1OC`, for which the survival is 79%. With `Cc1ccc(NCc2nc3ccccc3n2CCOc2ccccc2C)cc1` the figure was -20% (active). As to `O=C(NCCc1ccccc1)c1cnn(-c2ccc(F)cc2)c1-n1cccc1`, the survival was 49%.

As to `O=C(CSc1ncc(S(=O)(=O)c2ccc(Cl)cc2)c(=O)[nH]1)Nc1cccc(C(F)(F)F)c1`, the survival is 78%. In the case of `COC(=O)c1ccc(NC(=O)CSc2nc(=O)n(Cc3ccco3)c3c2CCC3)cc1`, the survival is 126%. In the case of `O=C1c2[nH]nc(-c3ccccc3O)c2C(c2ccccc2F)N1Cc1cccnc1` (centres undefined), the survival was 94%. The value for `COC(=O)c1c(NC(=O)CS(=O)(=O)c2ccc(C)cc2)sc2c1CCCCC2` was 67%. The value for `COc1cc2nc(C3CCC3)n(NC(=O)c3ccccc3C)c(=O)c2cc1OC` was 115%; that for `CC(C)(C)OC(=O)N1CCC2(CC1)C(C#N)=C(N)OC1=C2C(=O)CCC1` was 104%; that for `Cc1cccc(-n2cnc3cc(C(=O)NCc4ccccc4Cl)ccc32)c1` was 68%. With `O=C(NCc1ccccc1)c1ccc2nc(CCc3ccccc3)oc2c1` the figure was -3% (active); with `CCCc1noc(-c2ccc(NCc3ccccc3OC)c([N+](=O)[O-])c2)n1`, 79%; with `CCS(=O)(=O)c1ncc(Cl)c(C(=O)Nc2ccc(S(=O)(=O)N(C)c3ccccc3)cc2)n1`, 8% (active). With `Cc1nc2nc(NC(=O)C(C)C)[nH]n2c(=O)c1Cc1ccccc1`, the survival is 88%. The value for `O=C(O)c1cnc2ccccn2c1=O` was 109%; that for `CC(C)(C)C(=O)NCC(c1ccc2c(c1)OCO2)N1CCOCC1` (centres undefined) was -2% (active); that for `CCOC(=O)c1cc(S(=O)(=O)N2CCN(c3ccccc3OC)CC2)[nH]n1` was 124%. The value for `O=C(Nc1ccccn1)c1ccccc1O` was 110%; that for `CCn1c(CN2CCCCC2)nc2cc(NC(=O)COc3ccc(C(C)(C)C)cc3)ccc21` was 97%. The value for `CCCCCn1c(=O)[nH]c2cc(C(=O)NCc3ccccc3)ccc2c1=O` was 83%.

In the case of `Cc1cc(C)cc(-n2c(C)nc3cc(C(=O)NCc4ccc(F)cc4)ccc32)c1`, the survival was 138%. The value for `Cc1nc2c(C(=O)NCCc3ccc(Cl)cc3)cnn2c(C)c1Cc1c(F)cccc1Cl` was 59%; that for `COc1cccc(NC(=O)CSc2nnc(-c3cccc(OC)c3)o2)c1` was 90%; that for `COCCCNC(=O)CSc1nc2cc3c(cc2c(=O)n1CCCCCC(=O)NCc1ccc(OC)cc1)OCO3` was 1% (active).
